Only some compounds are listed: those with a hit (about 9% of all), similar ones and a draw of the others.
HTT ATP protect – qHTS Multiplex Assay to Identify Dual Action Probes in a Cell Model of Huntington: Cytoprotection (ATP); PC12 HTT-Q103 induced, cytoprotection, ATP luminescence, 40 h; Potency, µM (series often up to 56.4 µM), hits mostly activators; 230,000 tested, 0.14% active; AID 1471, 2008; also: nearly all actives have a fitted effect of over 45% in size
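ATP quantification (ATPlite) reports survival of PC12 cells in which tebufenozide, 100 nM final, switches on Htt exon 1 with 103 glutamines linked to GFP; compounds are titrated.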
Luc counter – Counterscreen for Luciferase (Kinase-Glo TM) Inhibition. 200,000 tested, 0.28% active. Luciferin 4-monooxygenase (Photuris pensylvanica), Q27757. Potency, µM (top dose mostly 38.3 µM), most hits filed as inhibitors. Kinase-Glo luciferase, ATP luminescence, 8 min; also: nearly all actives have a fitted effect of over 60% in size
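Luminescence was the read-out, taken after 8-minute incubation at ambient temperature. Luciferase turned over luciferin with 10 uM ATP in imidazole pH 7.2 buffer containing KCl, MgCl2, Tween 20 and BSA.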
ALDH1A1 block – qHTS Assay for Inhibitors of Aldehyde Dehydrogenase 1 (ALDH1A1) | Aldehyde dehydrogenase 1A1 (Homo sapiens), P00352 | Purified ALDH1A1, NADH fluorescence, propionaldehyde substrate | Potency, µM (titrated, usually from 75.3 µM), hits mostly inhibitors | 220,000 tested, 7.3% active; active = well fitted inhibition curve with a large enough effect, not every such curve was filed as active; inconclusive = small, poorly fitted or top-dose-only effect, or another doubt; inactive = no such curve, though single readings can be large or run the other way
Target sequence (P00352 whole entry, looked up): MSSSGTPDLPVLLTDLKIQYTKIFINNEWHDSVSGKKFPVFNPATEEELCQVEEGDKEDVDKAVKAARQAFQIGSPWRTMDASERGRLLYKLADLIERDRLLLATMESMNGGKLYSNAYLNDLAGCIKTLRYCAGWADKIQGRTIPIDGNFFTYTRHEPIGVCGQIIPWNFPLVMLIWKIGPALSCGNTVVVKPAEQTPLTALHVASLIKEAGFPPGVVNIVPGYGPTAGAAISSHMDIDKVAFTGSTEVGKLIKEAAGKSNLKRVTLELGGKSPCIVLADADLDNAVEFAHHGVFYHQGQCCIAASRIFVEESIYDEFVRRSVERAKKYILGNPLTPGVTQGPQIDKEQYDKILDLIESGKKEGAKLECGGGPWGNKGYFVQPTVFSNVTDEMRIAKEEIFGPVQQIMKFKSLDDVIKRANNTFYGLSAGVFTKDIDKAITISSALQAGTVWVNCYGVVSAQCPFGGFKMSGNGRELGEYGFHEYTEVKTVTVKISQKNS
HTT aggregate – qHTS Multiplex Assay to Identify Dual Action Probes in a Cell Model of Huntington: Aggregate Formation (GFP). AID 1688, 2009. PC12 HttQ103-GFP aggregates, Acumen cytometry, 40 h. 220,000 tested, 1.1% active. Potency, µM (doses to about 46.1 µM), hits mostly inhibitors; also: nearly all actives have a fitted effect of over 60% in size
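Huntingtin Q103 exon 1–GFP aggregates in induced PC12 cells (100 nM tebufenozide) were quantified by cytometry from lysates, with compounds dosed in titration.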
HPGD inh – qHTS Assay for Inhibitors of HPGD (15-Hydroxyprostaglandin Dehydrogenase); Potency, µM, hits mostly inhibitors; purified HPGD, NADH fluorescence kinetic, PGE2 substrate; 150,000 tested, 4.3% active; active = well fitted inhibition curve with a large enough effect, not every such curve was filed as active; inconclusive = small, poorly fitted or top-dose-only effect, or another doubt; inactive = no such curve, though single readings can be large or run the other way
Target sequence (P15428 whole entry, looked up): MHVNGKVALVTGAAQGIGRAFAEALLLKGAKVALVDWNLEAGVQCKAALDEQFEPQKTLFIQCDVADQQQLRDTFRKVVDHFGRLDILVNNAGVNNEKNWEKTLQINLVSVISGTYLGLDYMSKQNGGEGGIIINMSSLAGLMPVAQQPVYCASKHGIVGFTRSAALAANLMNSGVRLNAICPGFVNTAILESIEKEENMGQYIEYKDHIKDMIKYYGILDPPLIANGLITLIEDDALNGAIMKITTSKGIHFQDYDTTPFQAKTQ
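20 nM HPGD preincubated 15 min at room temperature with compound in 50 mM Tris-HCl pH 8, 0.01% Tween 20. Started with 1 mM NAD+ and 30 uM prostaglandin E2; NADH fluorescence (360/450 nm) read 5 times over 30-s intervals, last minus first.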
Lamin A splicing – qHTS Assay for Modulators of Lamin A Splicing; HeLa LMNA splicing GFP/RFP minigene ratio, 48 h; Potency, µM (series often up to 46.1 µM), actives largely listed as inhibitors; 200,000 tested, 0.01% active; active = well fitted inhibition curve with a large enough effect in the signal ratio, with a control signal flat, not every such curve was filed as active; inconclusive = small, poorly fitted or top-dose-only effect, or effect the other way, or a change in a side signal; the % refers to the signal ratio
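S3 HeLa stable clones carrying a lamin A-EGFP splicing minigene plus DsRed2 were seeded at 600 cells/well in Opti-MEM with 2% FBS, pin-dosed and incubated 48 h at 37°C. Acumen cytometry (488 nm) gave the GFP/RFP total-intensity ratio.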
Each line names hits and unclear results; the compound was inactive in the other large screens. Unless noted, calls follow the shape of the dose curve; as a rule, active = well fitted curve in the direction sought with a large enough effect; inconclusive = small, poorly fitted or top-dose-only effect, or another doubt; inactive = no such curve, though single readings can be large; an effect the other way counts as inactive or inconclusive.

Nn1cnnc1SCC(=O)Nc1ccc(C2CCCCC2)cc1	ALDH1A1 block 11µM
COc1ccc(C(=O)NC(=S)NCc2ccc(-c3nc4ccccc4o3)cc2)cc1OC	ALDH1A1 block 5µM
O=C(c1ccco1)N1CCN(c2nc3ccsc3c(=O)s2)CC1	ALDH1A1 block 13µM, HTT aggregate inconclusive, HPGD inh inconclusive
C[n+]1cc2c3c(ccc2c2ccc4cc5c(cc4c21)OCO5)OCO3	HTT aggregate 6.31µM, HPGD inh inconclusive, Lamin A splicing inconclusive
Cc1cc(C)n(S(=O)(=O)c2ccc(C)c(C)c2C)n1	none
COc1ccc(C(=O)N/N=C(/C)c2cccc(NC(=O)C(F)(F)F)c2)cc1	none (no result: HTT ATP protect)
C=CCN1C=C2C(=O)C(C)(OC(=O)CCC(=O)OC)C(=O)C=C2C=C1C1CC1 (configuration not stated)	Lamin A splicing inconclusive
O=C(c1cc(-c2cccs2)on1)N1CCN(c2ccc(F)cc2)CC1	none
O=C1/C(=C/C=C/c2ccco2)SC(=S)N1NS(=O)(=O)c1ccccc1	none (no result: Luc counter, ALDH1A1 block, HPGD inh, Lamin A splicing)
COc1ccc(OCc2cccc(C(=O)Nc3cc(C)on3)c2)cc1	none
CCN(CC)c1ccc2cc(S(=O)(=O)c3ccc(C)cc3)c(=O)oc2c1	none (no result: HTT ATP protect)
c1ccc(-c2noc(CSc3nnnn3-c3ccccc3)n2)cc1	ALDH1A1 block 11µM
COc1cc(CCN2C(=O)N[C@@H](c3cccc(C(F)(F)F)c3)C(C(C)=O)=C2C)cc(OC)c1OC	Lamin A splicing inconclusive
COc1cccc2c(=O)n(CC(=O)N3CCCc4ccccc43)ccc12	ALDH1A1 block 10µM, HTT aggregate inconclusive
Cc1ccc(NC(=O)CSCc2ccco2)cc1	ALDH1A1 block 22µM (no result: HTT ATP protect, HPGD inh)
CCOC(=O)c1cnc(SCc2nc(N)nc(Nc3ccc(F)cc3)n2)nc1N	HTT aggregate inconclusive, Lamin A splicing inconclusive
Cc1nc(N)sc1C(=O)N/N=C/c1ccc([N+](=O)[O-])cc1	none (no result: Luc counter, ALDH1A1 block, HPGD inh, Lamin A splicing)
O=C(c1nc2ccccc2s1)N1CCSCC1	HPGD inh 8.91µM
O=C(COc1ccccc1Cl)Nc1ccccc1OCc1cc(=O)n2ccccc2n1	none (no result: HTT ATP protect, Luc counter, ALDH1A1 block, HTT aggregate, HPGD inh)
O=C(COC(=O)/C=C/c1ccc(S(=O)(=O)N2CCOCC2)cc1)NCc1ccc2c(c1)OCO2	ALDH1A1 block inconclusive (no result: HPGD inh, Lamin A splicing)
CCc1cc[n+](-c2nc3ccccc3nc2[N-]S(=O)(=O)c2ccc(Br)s2)cc1	ALDH1A1 block 0.95µM, Lamin A splicing inconclusive
Cc1ccc(OCC(=O)N/N=C/c2ccco2)cc1	ALDH1A1 block 28.2µM
O=c1c2cc(Cl)ccc2nc(-c2ccccc2)n1O	HTT aggregate inconclusive, Lamin A splicing inconclusive (no result: HPGD inh)
COc1ccc(OC)c(S(=O)(=O)Nc2ccc(O)c3ccccc23)c1	ALDH1A1 block 3.5µM, HTT aggregate 18µM, HPGD inh 3.2µM, Lamin A splicing inconclusive
CCN(CC)C(=O)COc1ccc(-c2nnc(Nc3ccc(OC)c(C(=O)NC)c3)c3ccccc23)cc1	ALDH1A1 block 25µM (no result: Luc counter, HPGD inh, Lamin A splicing)
COc1ccc(NC(=O)Cc2ccc(C)cc2)c([N+](=O)[O-])c1	Lamin A splicing inconclusive (no result: HTT ATP protect)
O=C(CSc1nnnn1C1CCCCC1)Nc1ccccc1N1CCOCC1	ALDH1A1 block 28µM (no result: HPGD inh, Lamin A splicing)
COc1ccc(/C=N\NC(=O)CNC(=O)C(c2ccccc2)c2ccccc2)cc1[N+](=O)[O-]	ALDH1A1 block 11µM, HTT aggregate inconclusive, Lamin A splicing inconclusive
Cc1cc2ncc(C(=O)Nc3ccsc3C(=O)O)c(C)n2n1	ALDH1A1 block 14µM (no result: HPGD inh, Lamin A splicing)
COc1cccc(C2=CC(c3ccc(OC)c(OC)c3)NC(=S)N2)c1 (configuration not stated)	ALDH1A1 block 14µM (no result: Luc counter, HPGD inh, Lamin A splicing)
O=C(Nc1cccs1)NC1CCCC1	ALDH1A1 block 7.1µM, HPGD inh 32µM
CC1CCCN(C(=O)CN2CCN(C(=O)c3ccco3)CC2)C1 (configuration not stated)	ALDH1A1 block 22.4µM
CC(C)(C)c1[nH]nc2c1C(C1C=CCCC1)C(C#N)=C(N)O2 (configuration not stated)	ALDH1A1 block inconclusive
COc1ccc(-c2ccc(/C=N/N3C(=O)C4C5C=CC(C6CC56)C4C3=O)o2)c([N+](=O)[O-])c1 (configuration not stated)	ALDH1A1 block 10µM, HPGD inh 25.1µM
Cc1cccc2cccnc12	none (no result: Luc counter, HTT aggregate, Lamin A splicing)
N#Cc1ccc(NC(=O)Nc2ccc(Cl)cc2)cc1	HTT aggregate 25µM, Lamin A splicing inconclusive
Oc1ccc(/C=N/NC(=S)Nc2cccnc2)cc1	none (no result: Luc counter, ALDH1A1 block, HPGD inh, Lamin A splicing)
CCOc1ccccc1-n1nnnc1SCC(=O)OC	none (no result: HPGD inh, Lamin A splicing)
CC(=O)Oc1ccc2oc3c(c2c1)C(=O)CCC3	none
Cc1ccc(CNC(=O)c2cnc3c(-c4ccccc4)c(C)nn3c2C)o1	none (no result: HTT ATP protect, Luc counter, ALDH1A1 block, HTT aggregate, HPGD inh)
COc1cccc(C(=O)Nc2ccc(-n3nncc3C(C)(C)C)cc2)c1	none (no result: HPGD inh, Lamin A splicing)
CCOP(=O)(OCC)c1nc(/C=C/c2ccccc2)oc1NCc1ccc(OC)cc1	ALDH1A1 block inconclusive, HTT aggregate inconclusive, HPGD inh inconclusive, Lamin A splicing inconclusive
COc1cccc(/C=N/n2c(-c3n[nH]c4c3CCC4)n[nH]c2=S)c1O	ALDH1A1 block inconclusive, HPGD inh inconclusive
Cc1ccc(Sc2nnc(Cc3ccccc3)c3ccccc23)cc1	ALDH1A1 block 28µM, Lamin A splicing inconclusive
COC(=O)CCCCCN1C(=O)/C(=C\c2ccncc2)SC1=S	ALDH1A1 block 25µM (no result: Luc counter, HPGD inh, Lamin A splicing)
O=C(/C=C/c1c(Cl)cccc1Cl)NCCc1ccccc1	none
Fc1ccc(-c2nn3c(C4COc5ccccc5O4)nnc3s2)cc1 (configuration not stated)	ALDH1A1 block 32µM, HPGD inh 28µM
Cc1ccccc1CS(=O)(=O)c1nnc([C@H](Cc2ccccc2)NC(=O)OC(C)(C)C)o1	ALDH1A1 block 14µM, HTT aggregate inconclusive, HPGD inh 7.1µM, Lamin A splicing inconclusive
NC(=O)c1ccccc1NS(=O)(=O)c1ccccc1	ALDH1A1 block inconclusive, HPGD inh inconclusive
Clc1ccc(C2=NNC(=NCc3ccccc3)SC2)cc1	ALDH1A1 block 10µM (no result: HPGD inh, Lamin A splicing)
COc1ccc(OCc2cccc(C(=O)NN)c2)cc1	ALDH1A1 block 0.316µM, Lamin A splicing inconclusive (no result: HTT ATP protect)
O=[N+]([O-])C(/C=C(\Cl)[N+](=O)[O-])=C(N1CCCCC1)N1CCCCC1	ALDH1A1 block 14µM (no result: HPGD inh, Lamin A splicing)
CN(C(=O)c1ccc(-c2nn(C)c(=O)c3ccccc23)cc1)c1ccccc1	HTT aggregate inconclusive, HPGD inh 7.9µM
CSc1ccc(/C=C/C(=O)c2ccc(O)cc2)cc1	ALDH1A1 block 18µM, Lamin A splicing inconclusive

High-throughput results deposited in PubChem by National Center for Advancing Translational Sciences (NCATS).
